According to PubChem BioAssay (Tox21):
A number with no mark means an inactive call. Records with an inconclusive call do not appear. Calls of active or inactive are those of the source. Calls come from the whole dose curve; as a rule, active = well fitted curve in the direction sought with a large enough effect in the repeat runs; inconclusive = weak or mixed curves; inactive = no such curve, though single readings can be large; an effect the other way counts as inactive or inconclusive.

assay: qHTS assay to identify small molecule HDAC inhibitors - cell viability counter screen (AID 1259365); conditions: HCT-116 viability, CellTiter-Glo ATP luminescence, 2 h; series mostly up to 92.4 µM; activity change, negative = cytotoxicity: at the top concentration; note: nearly all actives have a fitted effect of over 50% in size
Summary of the method: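 Cytotoxicity was gauged in wild-type HCT-116 cells after a brief 2hr treatment with DMSO-dissolved compounds at 37C and 5% CO2, using CellTiter-Glo luminescence developed for 30min at room temperature.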
% is set by controls: 0 for no effect and ±100 for the full control effect.

Row | Structure (SMILES) | activity change, negative = cytotoxicity
1 | CO[C@H]1C=CO[C@@]2(C)Oc3c(C)c(O)c4c(O)c(cc(O)c4c3C2=O)NC(=O)/C(C)=C\C=C/[C@H](C)[C@H](O)[C@@H](C)[C@@H](O)[C@@H](C)[C@H](OC(C)=O)[C@@H]1C | 1.9%
2 | CCO[Si](CCCSSSSCCC[Si](OCC)(OCC)OCC)(OCC)OCC | -0.0173%
3 | CCCCN(CCCC)CCC(O)c1cc2c(Cl)cc(Cl)cc2c2cc(C(F)(F)F)ccc12 (centres undefined) | -3.36% [at 42.5 µM]
4 | O=C1NCCN1CCN1CCC(c2cn(-c3ccc(F)cc3)c3ccc(Cl)cc23)CC1 | 7.77% [at 42.5 µM]
5 | SCCCCCCCCS | -0.297%
6 | CN(C)c1ccc(N=Nc2ccccc2C(=O)O)cc1 | -13.3%
7 | CCCCCCCCCC(=O)N(C)C | -0.804%
8 | CCN(CC)CCOc1ccc(C(O)(Cc2ccc(Cl)cc2)c2ccc(C)cc2)cc1 (centres undefined) | -1.57% [at 42.5 µM]
9 | C[n+]1c2cc(N)ccc2cc2ccc(N)cc21 (tested in a mixture with another compound) | 13.1% [at 42.5 µM]
10 | N#CSCSc1nc2ccccc2s1 | 22%
11 | O=C(Nc1ccc(Cl)c(Cl)c1)c1cc(Cl)cc(Cl)c1O | -11.5%
12 | CC(C)(c1cc(Br)c(OCCO)c(Br)c1)c1cc(Br)c(OCCO)c(Br)c1 | 11.9%
13 | O[C@@H](c1cc(C(F)(F)F)nc2c(C(F)(F)F)cccc12)[C@H]1CCCCN1 | 12.1% [at 42.5 µM]
14 | CCC(C)(C)c1cc(O)c(C(C)(C)CC)cc1O | 1.16%
15 | CN1CCN(C2Cc3ccccc3Sc3ccc(Cl)cc32)CC1 (centres undefined) | -5.98% [at 42.5 µM]
16 | Cc1ccc(-n2[nH]c(C)c(N=Nc3cccc(-c4cccc(C(=O)O)c4)c3O)c2=O)cc1C | 1.85% [at 42.5 µM]
17 | CCCCOc1ccc(C(=O)CCN2CCCCC2)cc1 | 3.1% [at 42.5 µM]
18 | CCC1(c2cnc[nH]2)Cc2ccccc2C1 | -0.73% [at 42.5 µM]
19 | CCN(CC)CCNc1ccc(CO)c2sc3ccccc3c(=O)c12 | 6.25% [at 42.5 µM]
20 | COc1ccccc1OCCNCC(O)COc1cccc2[nH]c3ccccc3c12 (centres undefined) | -0.545% [at 42.5 µM]
21 | CN(C)CCCN1c2ccccc2Sc2ccc(C(F)(F)F)cc21 | -5.27% [at 42.5 µM]
22 | Oc1ccc(-c2ccc(O)cc2)cc1 | 23.2%
23 | Cc1c(C)n(Cc2ccccc2)c2ccc(C(=O)OCCN(C)C)cc12 | -7.41% [at 42.5 µM]
24 | Cc1cccc(C)c1NC(=O)CN1CCN(CCCC(c2ccc(F)cc2)c2ccc(F)cc2)CC1 | -4.77% [at 42.5 µM]
25 | Nc1cc(Cl)c([N+](=O)[O-])cc1O | 6.63%
26 | COc1cc(C=C2CCC/C(=C\c3ccc(O)c(OC)c3)C2=O)ccc1O | 15.3% [at 42.5 µM]
27 | Cc1cc2c(C(C)C)c(O)c(O)c(C=O)c2c(O)c1-c1c(C)cc2c(C(C)C)c(O)c(O)c(C=O)c2c1O | -1.63% [at 42.5 µM]

assay: qHTS assay to identify small molecule agonists of the sonic hedgehog signaling (Shh) pathway - cell viability counter screen (AID 1259366); conditions: NIH/3T3 Gli1-Luc viability, CellTiter-Fluor, 24 h; series mostly up to 92.4 µM; viability change, negative = cytotoxic: at the top concentration; note: nearly all actives have a fitted effect of over 50% in size; note: potency is the fitted concentration of half-maximal effect
Summary of the method: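 Stable Gli1-Luc NIH/3T3 clone, 2,000 cells/well. Compound exposure 24hr at 37C. Read-out: CellTiter-Fluor fluorescence.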

Row | Structure (SMILES) | Potency | viability change, negative = cytotoxic
28 | CO[C@H]1C=CO[C@@]2(C)Oc3c(C)c(O)c4c(O)c(cc(O)c4c3C2=O)NC(=O)/C(C)=C\C=C/[C@H](C)[C@H](O)[C@@H](C)[C@@H](O)[C@@H](C)[C@H](OC(C)=O)[C@@H]1C | 13.8 µM (active) | –
29 | CCO[Si](CCCSSSSCCC[Si](OCC)(OCC)OCC)(OCC)OCC | – | 1.15%
30 | CCCCN(CCCC)CCC(O)c1cc2c(Cl)cc(Cl)cc2c2cc(C(F)(F)F)ccc12 (centres undefined) | – | 17.4% [at 42.5 µM]
31 | O=C1NCCN1CCN1CCC(c2cn(-c3ccc(F)cc3)c3ccc(Cl)cc23)CC1 | 18.8 µM (active) | –
32 | SCCCCCCCCS | – | 1.27%
33 | CN(C)c1ccc(N=Nc2ccccc2C(=O)O)cc1 | 21.7 µM (active) | –
34 | CCCCCCCCCC(=O)N(C)C | – | 10.1%
35 | C=CC(=O)OCCOCC(CC)(COCCOC(=O)C=C)COCCOC(=O)C=C | 5.67 µM (active) | –
36 | N#CSCSc1nc2ccccc2s1 | 10.9 µM (active) | –
37 | O[C@@H](c1cc(C(F)(F)F)nc2c(C(F)(F)F)cccc12)[C@H]1CCCCN1 | 29.8 µM (active) | –
38 | CCC(C)(C)c1cc(O)c(C(C)(C)CC)cc1O | – | -6.47%
39 | Cc1ccc(-n2[nH]c(C)c(N=Nc3cccc(-c4cccc(C(=O)O)c4)c3O)c2=O)cc1C | – | -17.8% [at 42.5 µM]
40 | CC(=O)OC(OC(C)=O)c1ccc([N+](=O)[O-])o1 | 22.1 µM (active) | –
41 | CCC1(c2cnc[nH]2)Cc2ccccc2C1 | – | -8.39% [at 42.5 µM]
42 | COc1ccccc1OCCNCC(O)COc1cccc2[nH]c3ccccc3c12 (centres undefined) | 26.6 µM (active) | –
43 | CN(C)CCCN1c2ccccc2Sc2ccc(C(F)(F)F)cc21 | – | -28.2% [at 42.5 µM]
44 | COC(=O)C1=C(C)NC(C)=C(C(=O)OCCCN2CCC(c3ccccc3)(c3ccccc3)CC2)C1c1cccc([N+](=O)[O-])c1 (centres undefined) | 26.6 µM (active) | –
45 | Cc1cc(Nc2ccc(O)cc2)ccc1N | 30.5 µM (active) | –
46 | C[C@@]12C(=O)OC(=O)[C@]1(C)C1CCC2O1 | 1.5 µM (active) | –
47 | CC1CCCCN1CCCOC(=O)c1ccc(OC2CCCCC2)cc1 (centres undefined) | – | -5.76% [at 42.5 µM]

assay: qHTS assay to identify small molecule antagonists of the sonic hedgehog signaling (Shh) pathway - cell viability counter screen (AID 1259367); conditions: NIH/3T3 Gli1-Luc viability, CellTiter-Fluor, 24 h; series mostly up to 92.4 µM; viability change, negative = cytotoxic: at the top concentration; note: nearly all actives have a fitted effect of over 55% in size; note: potency is the fitted concentration of half-maximal effect
Summary of the method: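 After a 4 hr settling period, 3T3 Gli1-Luc cells were treated with DMSO-dissolved chemicals and conditioned medium, kept 24 hr at 37C in 5% CO2, and assayed for viability by CellTiter-Fluor fluorescence following 1 hr reagent incubation.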

Row | Structure (SMILES) | viability change, negative = cytotoxic | Potency
48 | CCO[Si](CCCSSSSCCC[Si](OCC)(OCC)OCC)(OCC)OCC | -5.87% | –
49 | CCCCN(CCCC)CCC(O)c1cc2c(Cl)cc(Cl)cc2c2cc(C(F)(F)F)ccc12 (centres undefined) | 12.7% [at 42.5 µM] | –
50 | SCCCCCCCCS | -4.18% | –
51 | CN(C)c1ccc(N=Nc2ccccc2C(=O)O)cc1 | – | 24.3 µM (active)
52 | CCCCCCCCCC(=O)N(C)C | -0.739% | –
53 | N#CSCSc1nc2ccccc2s1 | – | 24.3 µM (active)
54 | CCC(C)c1cc([N+](=O)[O-])cc([N+](=O)[O-])c1OC(=O)OC(C)C (centres undefined) | – | 68.6 µM (active)
55 | CC(C)(c1cc(Br)c(OCCO)c(Br)c1)c1cc(Br)c(OCCO)c(Br)c1 | 0.295% | –
56 | O[C@@H](c1cc(C(F)(F)F)nc2c(C(F)(F)F)cccc12)[C@H]1CCCCN1 | – | 29.8 µM (active)
57 | CCC(C)(C)c1cc(O)c(C(C)(C)CC)cc1O | -2.56% | –
58 | CCCCOc1ccc(C(=O)CCN2CCCCC2)cc1 | -6.71% [at 42.5 µM] | –
59 | CCC1(c2cnc[nH]2)Cc2ccccc2C1 | -10.3% [at 42.5 µM] | –
60 | Cc1c(C)n(Cc2ccccc2)c2ccc(C(=O)OCCN(C)C)cc12 | -18.7% [at 42.5 µM] | –
61 | CCCCCCCCCCOCC(O)CN (centres undefined) | -20.2% [at 42.5 µM] | –
62 | COc1cc(C=C2CCC/C(=C\c3ccc(O)c(OC)c3)C2=O)ccc1O | – | 23.7 µM (active)
63 | C[C@@]12C(=O)OC(=O)[C@]1(C)C1CCC2O1 | – | 3.76 µM (active)
64 | CC1CCCCN1CCCOC(=O)c1ccc(OC2CCCCC2)cc1 (centres undefined) | 0.105% [at 42.5 µM] | –
